This passage reports inhibition results from PubChem BioAssay AID434961 (Broad Institute, 2010).

The whole screen tested about 7,700 compounds, of which about 15 (0.2%) were called active. Not shown: some 6% with an inconclusive outcome. The sample as a whole holds a higher share of actives than the screen did. Unmarked numbers belong to inactive results.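 Rule for the calls: active = more than half of replicate wells with inhibition above about 18% (limit read from the data, passing the limit was not always enough); inconclusive = exactly half of replicate wells above that limit; inactive = fewer than half of replicates above it.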

For orientation: inhibition means the drop in the measured response relative to a control, in per cent.

In this experiment the target is Regulator of chromosome condensation (Homo sapiens) + GTP-binding nuclear protein Ran (Homo sapiens) + Importin subunit beta-1 (Homo sapiens) (UniProt P18754+P62826+Q14974). Briefly: inhibitors of Ran–importin-beta complex formation, primary screen, biochemical, CFP-Ran/YFP-importin-beta FRET, RCC1, cell-free (AID 434961).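 Note: 0% = DMSO wells and 100% inhibition = RanGDP control wells on each plate.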 As to conditions: hits give high values, concentration not given here.
For the molecule `Cc1noc(C)c1S(=O)(=O)Nc1ccc2c(c1)CC(=O)N([C@H](C)CO)C[C@H](C)[C@H](CN(C)C(=O)Nc1cccc3ccccc13)O2`, the inhibition is 5.9%.
As for `C[C@@H]1CCCCO[C@@H](CN(C)C(=O)CCC(F)(F)F)[C@H](C)CN([C@@H](C)CO)C(=O)c2cc(NC(=O)CCC(F)(F)F)ccc2O1`, the inhibition was -1.98%.
In the case of `C[C@H]1CN([C@@H](C)CO)C(=O)c2cc(NC(=O)CCC(F)(F)F)ccc2O[C@H]1CN(C)C(=O)Nc1ccccc1`, the inhibition was 1.36%.
Regarding `Cc1noc(C)c1NC(=O)N(C)C[C@@H]1Oc2c(NS(C)(=O)=O)cccc2C(=O)N([C@H](C)CO)C[C@H]1C`, the inhibition was -0.0899%.
For `C[C@@H]1CCCCO[C@@H](CN(C)S(=O)(=O)c2cn(C)cn2)[C@H](C)CN([C@@H](C)CO)C(=O)c2cc(NC(=O)c3ccccc3)ccc2O1`, the inhibition was 1.13%.
Regarding `COc1ccc(NC(=O)Nc2ccc3c(c2)C(=O)N([C@@H](C)CO)C[C@@H](C)[C@H](CN(C)Cc2ccc(C(=O)O)cc2)O3)cc1`, the inhibition was 0.138%.
Consider `CNC[C@H]1Oc2ccc(NC(=O)NC(C)C)cc2CC(=O)N([C@H](C)CO)C[C@H]1C`, for which the inhibition is -4.07%.
With `COc1ccc(CN(C)C[C@H]2Oc3ccc(NC(=O)Nc4c(C)noc4C)cc3CC(=O)N([C@H](C)CO)C[C@@H]2C)cc1`, the inhibition was -6.52%.
For the molecule `C[C@@H]1CN([C@H](C)CO)C(=O)c2cccc(NS(=O)(=O)c3ccc(Cl)cc3)c2O[C@@H]1CN(C)C`, the inhibition was -2.17%.
Regarding `COc1ccc(CN(C)C[C@H]2Oc3ccc(NC(=O)Nc4ccc(C(F)(F)F)cc4)cc3C(=O)N([C@@H](C)CO)C[C@@H]2C)cc1`, the inhibition is -6.63%.
To `C[C@H](CO)N1C[C@H](C)[C@@H](CN(C)C(=O)NC2CCCCC2)Oc2c(NS(=O)(=O)c3ccccc3)cccc2C1=O` belongs 1.49%; to `COc1ccc(NC(=O)Nc2ccc3c(c2)C(=O)N([C@@H](C)CO)C[C@H](C)[C@@H](CN(C)S(=O)(=O)c2cn(C)cn2)O3)cc1`, 1.4%.
Regarding `C[C@@H]1CCCCO[C@@H](CN(C)Cc2ccncc2)[C@H](C)CN([C@@H](C)CO)C(=O)c2cc(NS(C)(=O)=O)ccc2O1`, the inhibition is -2.5%.
For `Cc1noc(C)c1NC(=O)N(C)C[C@@H]1Oc2ccc(N(C)C)cc2CC(=O)N([C@H](C)CO)C[C@@H]1C` the value was 1.55%; for `C[C@@H]1CN([C@H](C)CO)C(=O)Cc2cc(NC(=O)Nc3ccccc3)ccc2O[C@@H]1CN(C)C(=O)Nc1ccc(C(F)(F)F)cc1`, -1.14%; for `C[C@@H]1CN([C@@H](C)CO)C(=O)c2cccc(NS(C)(=O)=O)c2O[C@H]1CN(C)S(=O)(=O)c1cn(C)cn1`, 0.88%.
`CC(C)NC(=O)Nc1ccc2c(c1)C(=O)N([C@@H](C)CO)C[C@@H](C)[C@H](CN(C)S(=O)(=O)c1cccs1)OCCCC[C@H](C)O2`: the inhibition was 3.77%.
For `C[C@H](CO)N1C[C@H](C)[C@H](CN(C)S(=O)(=O)c2cn(C)cn2)Oc2ccc(N(C)C)cc2CC1=O` the value was -2.21%.
As for `C[C@@H]1CCCCO[C@@H](CN(C)S(=O)(=O)c2cccs2)[C@H](C)CN([C@H](C)CO)C(=O)c2cc(NS(C)(=O)=O)ccc2O1`, the inhibition was -1.23%.
For `C[C@H](CO)N1C[C@H](C)[C@H](CN(C)S(=O)(=O)c2cccs2)Oc2c(NC(=O)Nc3ccc(C(F)(F)F)cc3)cccc2C1=O` the value was 3.84%.
Regarding `COC(=O)N(C)C[C@@H]1OCc2cn(nn2)CCCC(=O)N([C@@H](C)CO)C[C@@H]1C`, the inhibition was 2.64%.
As for `C[C@H](CO)N1C[C@H](C)[C@@H](CN(C)S(=O)(=O)c2ccccc2)Oc2ccc(NC(=O)NC3CCCCC3)cc2C1=O`, the inhibition is 3.44%.
On to `C[C@@H]1CN([C@H](C)CO)C(=O)Cc2cc(NC(=O)Nc3ccccc3)ccc2O[C@H]1CN(C)CC1CC1`, for which the inhibition is -1.7%.
For `C[C@@H]1CCCCO[C@@H](CN(C)S(=O)(=O)c2ccc(F)cc2)[C@@H](C)CN([C@@H](C)CO)C(=O)c2cc(NC(=O)C3CCCCC3)ccc2O1`, the inhibition is 2.57%.
Regarding `C[C@H](CO)N1C[C@H](C)[C@@H](CN(C)C(=O)Nc2cccc3ccccc23)Oc2ccc(NC(=O)NC3CCCCC3)cc2CC1=O`, the inhibition is -2.7%.
Take `C[C@@H]1CN([C@H](C)CO)C(=O)c2cc(NC(=O)Nc3ccccc3)ccc2O[C@@H](C)CCCCO[C@H]1CN(C)S(=O)(=O)c1ccc(F)cc1`: the inhibition was 4.18%.
As for `C[C@@H]1CN([C@@H](C)CO)C(=O)c2cccc(NC(=O)c3cnccn3)c2O[C@H]1CN(C)C(=O)NC1CCCCC1`, the inhibition is 0.00388%.
`COc1ccc(CN(C)C[C@@H]2OCCCC[C@H](C)Oc3ccc(NC(=O)Nc4c(C)noc4C)cc3C(=O)N([C@H](C)CO)C[C@@H]2C)cc1`: the inhibition is 0.0847%.
Consider `Cc1noc(C)c1NC(=O)Nc1ccc2c(c1)CC(=O)N([C@H](C)CO)C[C@@H](C)[C@H](CN(C)S(=O)(=O)c1ccccc1)O2`, for which the inhibition is 0.923%.
As to `C[C@@H]1CCCCO[C@H](CN(C)C(=O)CCCN(C)C)[C@@H](C)CN([C@H](C)CO)C(=O)c2cc(NS(=O)(=O)c3cccs3)ccc2O1`, the inhibition was -2.86%.
With `C[C@H](CO)N1C[C@H](C)[C@H](CN(C)Cc2ccc3c(c2)OCO3)Oc2ccc(NC(=O)Nc3ccc(F)cc3)cc2CC1=O`, the inhibition was 1.05%.
Regarding `COC(=O)N(C)C[C@H]1OCc2cn(nn2)CCCC(=O)N([C@H](C)CO)C[C@@H]1C`, the inhibition was -1.56%.
As to `COc1ccc(CN(C)C[C@@H]2Oc3ccc(NC(=O)Nc4ccc(C(F)(F)F)cc4)cc3CC(=O)N([C@H](C)CO)C[C@@H]2C)cc1`, the inhibition was 1.78%.
On to `Cc1noc(C)c1NC(=O)Nc1ccc2c(c1)C(=O)N([C@H](C)CO)C[C@H](C)[C@H](CN(C)C(=O)Nc1c(C)noc1C)OCCCC[C@H](C)O2`, for which the inhibition was -1.94%.
Turning to `C[C@H](CO)N1C[C@H](C)[C@H](CN(C)C(=O)Nc2ccccc2)Oc2ccc(NC(=O)Cc3cn(C)c4ccccc34)cc2CC1=O`, the inhibition was 2.8%.
